# Compound activity as filed in PubChem.
# Only some compounds are listed: those with a hit (about 2.9% of all), similar ones and a draw of the others.
# CF NFkB block = inhibitors of PAF-induced NF-kB signaling, primary screen, cell-based, GFP fluorescence, uHTS; KKLEB NF-kB-GFP reporter, GFP fluorescence overnight; hit rate 0.86% among 360,000; inhibition, % at 5 µM;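 active = at least 50% inhibition at 5 µM, scaled per plate between neutral and stimulator controls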;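 also: PAF is a Pseudomonas aeruginosa culture filtrate used as stimulus; plate controls were PAF-stimulated DMSO wells for no effect and unstimulated DMSO wells for full effect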
# Shn3 inh set2 = reduction of Shn3 3'UTR firefly luciferase signal, primary screen, Schnurri-3 inhibitor project, cell-based, Clone20 osteoblasts, set 2; Clone20 osteoblast Shn3 3'UTR firefly luciferase, 24 h; inhibition, % at 12.5 µM; hit rate 0.52% among 360,000; AID 588674, 2011;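 active = mean inhibition of at least 75% with every replicate also reaching 75%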;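 also: 0% = median of neutral control wells and 100% = pilot-screen positive control compound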
# LMP1 NFkB inh = EBV LMP1-driven NF-kappaB luciferase reporter inhibitors, primary screen, cell-based, luminescence, single point; LMP1-induced NF-kappaB luciferase reporter cells; inhibition, % at 12.5 µM; hit rate 0.69% among 350,000; in the data active = inhibition above about 41%;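 also: 0% = neutral control wells and 100% = reference inhibitor control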
# KKLEB cytotox = cytotoxicity in KKLEB CF airway cells, primary screen, cytotoxicity control for CF NF-kB inhibitor project, cell-based, uHTS, fluorescence assay plates | KKLEB CF airway cells viability, ATPlite luminescence, overnight; hits give low values; cells stimulated with P. aeruginosa culture filtrate | activity change (cytotoxicity), % at 5 µM | hit rate 0.36% among 360,000;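 active = corrected activity change at or below -50% at 5 µM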
# HIF-2a block = HIF-2a reporter inhibitors, primary screen, luminescence, 786-0 RCC cells. hit rate 0.72% among 360,000. inhibition, % at 18.8 µM. 786-0 RCC cells HIF-2a reporter, luciferase luminescence, overnight;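 active = inhibition of the luminescence signal of 40% or more relative to plate controls, in a single-dose primary screen at 18.75 µM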
# Peg3 promoter = Peg3 promoter-driven luciferase inhibitors, primary screen, cell-based, HeLa, luciferase luminescence; inhibition, % at 20 µM; HeLa PEG-Prom luciferase reporter, overnight; hit rate 1.7% among 360,000;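 active = inhibition of at least 50% at 20 µM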
# An asterisk follows results filed as active; . = no result shown.
SMILES,CF NFkB block,Shn3 inh set2,LMP1 NFkB inh,KKLEB cytotox,HIF-2a block,Peg3 promoter
COC(=O)c1ccccc1Sc1ncnc2onc(C)c12,38,7,7,0,13,101*
COc1ccc(-c2c(-c3cc(OC)cc(OC)c3)n(C)c3ccc(-c4ccc(N(C)C)nc4)cc23)cc1,9,15,-65,9,14,14
O=C(NC1CC1)c1ccc(-c2nc3ccccc3s2)s1,-13,76,42*,-66*,47*,62*
CC1CC(C)C[N+](=C2C=C(N3CCCC3)CC(C)(C)C2)C1 (stereo unspecified),24,89*,42*,-1,4,34
COc1cccc(-n2c(SCC(=O)N3CCOCC3)nc3c([nH]c4ccccc43)c2=O)c1,34,47,-29,-55*,-10,19
O=C(Nc1ccc(Oc2ccccc2)cc1)c1csc([C@@H]2C[C@H](O)[C@@H](CO)O2)n1,3,34,.,6,-85,-49
O=C(NOC(=O)c1ccccc1)c1ccccc1,-14,.,1,13,16,21
COc1ccccc1-n1cc([C@@H]2C[C@H]3CN(c4ccccc4)C(=O)[C@]34CCCN24)cn1,86*,97*,60*,-56*,-54,98*
O=C1Nc2cc(C(=O)NCCCN3CCCC3)ccc2S/C1=C\c1ccccc1,6,-25,-6,-11,-4,91*
Cc1cc(C)cc(N2C(=O)C=CC2=O)c1,89*,94*,21,-34,-36,106*
Nc1cccc(CN2CCCC2)c1,-5,-3,13,-8,12,9
Cc1ccc(-c2nc3ncccc3o2)cc1NC(=O)c1sc2ccccc2c1Cl,-2,85*,38,-1,8,78*
Nc1ccc2c(c1)C(=O)c1ccccc1-2,5,3,5,1,-5,-24
O=C(Nc1ccnn1C1CCN(C(=O)c2ccc(F)c(Cl)c2)CC1)C1CC1,-42,-12,-5,21,-3,-9
CN(C)c1ccnc(Oc2ccc(C(C)(C)C)cc2)c1C#N,0,-32,-11,-8,-242,-154
CCCCCCCCCn1c2c(c(=N)c3c1CCC3)CCCC2,46,92*,29,-56*,27,104*
COc1ccc(C2c3c(ncn(CCN4CCOCC4)c3=N)Oc3ccc4ccccc4c32)cc1OC (stereo unspecified),15,2,-3,-24,-16,78*
CC1=NNC(=O)/C1=C\c1cn(-c2ccccc2)nc1-c1ccc(Cl)cc1,6,24,-79,-40,87*,79*
COc1cccc(-c2ccc3c(c2)C2CC3CCN2C(C)=O)c1 (stereo unspecified),-8,-5,5,-18,-35,-33
CCOc1ccc(Nc2cc(C)nc(N3CCOCC3)n2)cc1,12,-10,2,0,-20,-20
CCOc1ccc(CCN2C(=S)N([C@@H](CC(C)C)CN3CCCC3CN3C(=S)NC[C@@H]3Cc3ccccc3)C[C@@H]2CC(C)C)cc1 (stereo partly specified),.,.,.,.,-24,.
COc1ccc(S(=O)(=O)NCCc2csc(-c3cccnc3)n2)cc1,-2,-14,77*,-6,6,0
CCN1CCN(CCCNC(=O)c2ccc(/C=C3/Oc4ccccc4N(Cc4cccc(C)c4)C3=O)cc2)CC1,20,3,-1,-40,4,75*
CS(=O)(=O)Nc1cccc(NC(=O)c2cccc3c(-c4cccc(C(N)=O)c4)coc23)c1,15,-1,.,-7,-118,42
CCOC(=O)c1c(C)n(-c2ccc(C)cc2)c2ccc(OCC(O)CNCCCO)cc12 (stereo unspecified),12,-1,1,-15,17,105*
SMILES,CF NFkB block,Shn3 inh set2,LMP1 NFkB inh,KKLEB cytotox,HIF-2a block,Peg3 promoter
COc1ccc(NC(=O)CSc2ccccn2)cc1OC,-9,4,3,-1,-22,-13
COC(=O)[C@@]12C[C@@H](CC(=O)N3CCOCC3)C(=O)N(CCc3ccc(OC)c(OC)c3)C1=CCC(C)(C)C2,.,.,.,.,1,.
Nc1ccc(-c2nc3ccccc3o2)cc1,-16,-24,-2,-2,-130,-306
Cc1ccc(NS(=O)(=O)c2ccc(C(=O)OCC(=O)NCC3CCCO3)cc2)cc1 (stereo unspecified),-11,1,-17,3,1,-3
COc1ccc(Nc2cc(C)nc(NCc3ccccc3)n2)cc1,15,89*,8,-12,-8,8
O=C(N[C@@H](Cc1ccccc1)C(=O)CCl)OCc1ccccc1,37,17,56*,-19,-11,70*
c1ccc(CC2CCN(c3ncnc4sccc34)CC2)cc1,-6,90*,24,4,-65,-44
Cc1cccc(-c2noc(CN(C(=O)C(c3ccccc3)c3ccccc3)C(C)C)n2)c1,-5,84*,-1,0,-6,23
O=C(CCCCCNc1nc(=S)[nH]c2ccccc12)N1CCN(c2ccccn2)CC1,-2,56,9,0,7,56*
Cc1cc(C)cc(NC(=O)c2ccc([N+](=O)[O-])o2)c1,85*,35,-26,-68*,19,75*
CCOC(=O)c1sc(NC(=O)CCCCCN2C(=O)c3cccc4cccc(c34)C2=O)nc1C,39,18,-48,-53*,4,41
CCOC(=O)/C=C/C(=O)Nc1ccc(Oc2ccccc2)cc1,-35,2,-4,-5,34,54*
CC(c1ccccc1)c1nnc(NC(=O)Nc2ccccc2F)s1 (stereo unspecified),11,-65,46*,2,-202,-215
CCC(CO)Oc1cc(NCc2ccc(F)cc2)c2ncn(C(C)C)c2c1 (stereo unspecified),-9,12,-4,1,13,15
